Among the data in PubChem BioAssay (NCATS) are outcome and Potency values, retold here.

The target in experiment [1] is Calcium and integrin-binding protein 1 (Homo sapiens) (UniProt Q99828). As to the kind of experiment: Validation qHTS for Identification of Calcium Integrin Binding protein 1 (CIB1) Competitor (AID 1508618). An outline of the steps:
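CIB1-GST (1 uM final) incubated 15 min at room temperature with compounds (up to 114 uM), then FITC-labelled alphaIIb peptide (100 nM) added. FP read (Ex 480/Em 540) after 15 min, pH 7.4 buffer containing 5 mM CaCl2.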

For experiment [2] the target is unchanged. The experiment in a line: Primary qHTS for Identification of Calcium Integrin Binding Protein 1 (CIB1) Competitor (AID 1508620).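 Also: GST tagged CIB1 binding a fluorescein labelled alphaIIb integrin peptide tracer; top concentration of the series differs between compounds.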 An outline of the steps: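 CIB1-GST (1 uM final) and compound incubated 15 min at room temperature before adding FITC-alphaIIb peptide tracer (100 nM final). Competition for binding read by fluorescence polarization (ex 480, em 540) after another 15 min at room temperature.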
(In general: Quantitative high-throughput screening tests each substance at several concentrations.)

The nature of experiment [3]: Primary qHTS for small molecule stabilizers of the endoplasmic reticulum resident proteome: Secreted ER Calcium Modulated Protein (SERCaMP) assay (AID 1508630). The procedure, abridged:
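The SH-SY5Y reporter protocol was run at 3 concentrations up to 38.3 uM (primary) or 11 concentrations (follow-up): 16 h compound, 100 nM thapsigargin for 4 h, then extracellular luciferase luminescence.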

A short description of experiment [4]: A High-Content qHTS Against Drug Library for the Identification of Small Molecules that Inhibit DYT1 Early Onset Primary Dystonia-Associated Cell Pathology (AID 1645839; calls by dose curve; also: potency is read from the fitted curve at half-maximal effect). The procedure, abridged:
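High-content imaging quantified EGFP-TorsinA mislocalization in HEK293-derived cells inducibly expressing DYT1 mutant torsinA, after 48 h exposure to compound given together with tetracycline induction. Cell count served as a toxicity channel alongside %pathology.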

In experiment [5] the target is Cytochrome P450 2D6 (Homo sapiens) (UniProt P10635). As to the kind of experiment: Cytochrome P450 family 2 subfamily D member 6 (CYP2D6) small molecule antagonists: luciferase biochemical (cell-free) qHTS assay (AID 1645840; active = well fitted curve in the direction sought with a large enough effect in the repeat runs; an effect the other way counts as inactive or inconclusive; also: nearly all actives have a fitted effect of over 55% in size; also: potency is read from the fitted curve at half-maximal effect). An outline of the steps:
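P450-Glo CYP2D6 system: proluciferin substrate converted by enzyme to luciferin, read by luminescence proportional to activity. Enzyme-substrate mix with compound 10 min at room temperature, then NADPH regeneration 1 h before detection reagent.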

Experiment [6] has as its target Papain (Carica papaya) (UniProt P00784). The experiment in a line: Primary qHTS assay for inhibitors of the protease papain (AID 1645873).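 Also: papain turnover of Z-FR-AMC read as the AMC fluorescence gain over 10 min; series mostly up to about 50 µM.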
The nature of experiment [7]: Primary qHTS for inhibitors of nuclear receptor binding SET domain protein 2 (NSD2) in an isogenic RCH-ACV NSD2 p.E1099K mutant (9B) (AID 1645876). Also: nearly all actives have a fitted effect of over 70% in size. Also: potency is read from the fitted curve at half-maximal effect.
Experiment [8] concerns the target Cytochrome P450 2C9 (Homo sapiens) (UniProt P11712). As to the kind of experiment: Cytochrome P450 family 2 subfamily C member 9 (CYP2C9) small molecule antagonists: luciferase biochemical (cell-free) qHTS assay (AID 1645842; active = well fitted curve in the direction sought with a large enough effect in the repeat runs; an effect the other way counts as inactive or inconclusive; also: nearly all actives have a fitted effect of over 55% in size; also: potency is read from the fitted curve at half-maximal effect). An outline of the steps:
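P450-Glo CYP2C9 system: proluciferin substrate with enzyme in mix containing 0.4% BSA, 10 min at room temperature, then NADPH regeneration solution added and incubated 1 h at 37C. Detection reagent stopped reaction; luminescence read after 20 min as RLU.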

The nature of experiment [9]: Primary qHTS for inhibitors of nuclear receptor binding SET domain protein 2 (NSD2) in an RCH-ACV wild type WT cells (2C) (AID 1645877). Also: nearly all actives have a fitted effect of over 70% in size. Also: potency is read from the fitted curve at half-maximal effect.
The target of experiment [10] is Rap guanine nucleotide exchange factor 3 (Homo sapiens) (UniProt O95398). The experiment in a line: Confirmatory qHTS for agonist of cAMP-regulated guanine nucleotide exchange factor 3 (EPAC1) (AID 1645881).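 Also: EPAC1 catalysed release of BODIPY-GDP from Rap1B seen as fluorescence loss; nearly all actives have a fitted effect of over 75% in size.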
Experiment [11] addresses Rap guanine nucleotide exchange factor 4 (Homo sapiens) (UniProt Q8WZA2). As to the kind of experiment: Confirmatory qHTS for antagonist of cAMP-regulated guanine nucleotide exchange factor 4 (EPAC2) (AID 1645885). Also: potency is read from the fitted curve at half-maximal effect; nearly all actives have a fitted effect of over 25% in size.

Values joined by “and” are separate entries in the source; they are usually repeats but may differ in a detail not shown here. Identical values can stand only once. Inconclusive results are not listed. Unmarked numbers belong to inactive results. Active and inactive are the calls of the source. Unless noted, calls follow the shape of the dose curve; as a rule, active = well fitted curve in the direction sought with a large enough effect; inconclusive = small, poorly fitted or top-dose-only effect, or another doubt; inactive = no such curve, though single readings can be large; an effect the other way counts as inactive or inconclusive.

Chain of Calcium and integrin-binding protein 1 (Homo sapiens) (Q99828 whole entry, looked up): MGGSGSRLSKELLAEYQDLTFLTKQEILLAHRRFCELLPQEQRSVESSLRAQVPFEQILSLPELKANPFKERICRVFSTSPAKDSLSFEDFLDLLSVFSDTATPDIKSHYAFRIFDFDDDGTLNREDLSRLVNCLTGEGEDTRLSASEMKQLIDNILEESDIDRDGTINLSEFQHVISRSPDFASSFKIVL
Chain of Cytochrome P450 2C9 (Homo sapiens) (P11712 whole entry, looked up): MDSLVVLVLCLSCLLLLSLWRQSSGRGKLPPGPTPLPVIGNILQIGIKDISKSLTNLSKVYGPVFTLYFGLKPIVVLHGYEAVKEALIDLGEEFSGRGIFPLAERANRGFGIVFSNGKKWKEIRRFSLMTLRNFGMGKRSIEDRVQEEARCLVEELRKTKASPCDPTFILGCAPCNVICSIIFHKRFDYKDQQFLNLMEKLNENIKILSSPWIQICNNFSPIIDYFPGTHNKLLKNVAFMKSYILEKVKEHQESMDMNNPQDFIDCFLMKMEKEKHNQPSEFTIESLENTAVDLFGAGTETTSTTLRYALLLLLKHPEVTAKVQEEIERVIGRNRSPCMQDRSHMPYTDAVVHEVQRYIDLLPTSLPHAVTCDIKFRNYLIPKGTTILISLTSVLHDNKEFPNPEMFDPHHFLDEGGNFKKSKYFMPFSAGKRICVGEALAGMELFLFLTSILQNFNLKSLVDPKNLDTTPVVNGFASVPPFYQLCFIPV
Chain of Papain (Carica papaya) (P00784 whole entry, looked up, the tested form may be a part): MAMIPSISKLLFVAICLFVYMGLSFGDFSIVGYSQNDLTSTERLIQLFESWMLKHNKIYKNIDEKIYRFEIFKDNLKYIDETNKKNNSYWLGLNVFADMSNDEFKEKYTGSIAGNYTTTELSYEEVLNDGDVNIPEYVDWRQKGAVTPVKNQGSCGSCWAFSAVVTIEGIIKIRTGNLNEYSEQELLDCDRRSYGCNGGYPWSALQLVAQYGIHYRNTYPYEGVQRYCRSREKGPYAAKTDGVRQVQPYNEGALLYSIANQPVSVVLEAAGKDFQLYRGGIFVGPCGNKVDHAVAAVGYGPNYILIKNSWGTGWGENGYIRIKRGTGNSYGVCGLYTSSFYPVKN
Chain of Cytochrome P450 2D6 (Homo sapiens) (P10635 whole entry, looked up): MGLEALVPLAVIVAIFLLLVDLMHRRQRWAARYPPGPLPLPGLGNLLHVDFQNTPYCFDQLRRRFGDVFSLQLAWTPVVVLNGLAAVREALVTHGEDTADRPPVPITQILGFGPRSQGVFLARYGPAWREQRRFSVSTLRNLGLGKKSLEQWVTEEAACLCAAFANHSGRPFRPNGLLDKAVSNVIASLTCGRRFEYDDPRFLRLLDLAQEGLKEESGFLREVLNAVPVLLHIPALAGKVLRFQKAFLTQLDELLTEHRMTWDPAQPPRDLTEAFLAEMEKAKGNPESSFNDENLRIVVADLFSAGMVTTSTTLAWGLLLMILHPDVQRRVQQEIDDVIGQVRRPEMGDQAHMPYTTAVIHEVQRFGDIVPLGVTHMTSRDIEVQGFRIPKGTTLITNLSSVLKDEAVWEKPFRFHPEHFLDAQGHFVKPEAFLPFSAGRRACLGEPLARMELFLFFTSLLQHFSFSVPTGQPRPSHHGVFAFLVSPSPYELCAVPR
Chain of Rap guanine nucleotide exchange factor 3 (Homo sapiens) (O95398 whole entry, looked up): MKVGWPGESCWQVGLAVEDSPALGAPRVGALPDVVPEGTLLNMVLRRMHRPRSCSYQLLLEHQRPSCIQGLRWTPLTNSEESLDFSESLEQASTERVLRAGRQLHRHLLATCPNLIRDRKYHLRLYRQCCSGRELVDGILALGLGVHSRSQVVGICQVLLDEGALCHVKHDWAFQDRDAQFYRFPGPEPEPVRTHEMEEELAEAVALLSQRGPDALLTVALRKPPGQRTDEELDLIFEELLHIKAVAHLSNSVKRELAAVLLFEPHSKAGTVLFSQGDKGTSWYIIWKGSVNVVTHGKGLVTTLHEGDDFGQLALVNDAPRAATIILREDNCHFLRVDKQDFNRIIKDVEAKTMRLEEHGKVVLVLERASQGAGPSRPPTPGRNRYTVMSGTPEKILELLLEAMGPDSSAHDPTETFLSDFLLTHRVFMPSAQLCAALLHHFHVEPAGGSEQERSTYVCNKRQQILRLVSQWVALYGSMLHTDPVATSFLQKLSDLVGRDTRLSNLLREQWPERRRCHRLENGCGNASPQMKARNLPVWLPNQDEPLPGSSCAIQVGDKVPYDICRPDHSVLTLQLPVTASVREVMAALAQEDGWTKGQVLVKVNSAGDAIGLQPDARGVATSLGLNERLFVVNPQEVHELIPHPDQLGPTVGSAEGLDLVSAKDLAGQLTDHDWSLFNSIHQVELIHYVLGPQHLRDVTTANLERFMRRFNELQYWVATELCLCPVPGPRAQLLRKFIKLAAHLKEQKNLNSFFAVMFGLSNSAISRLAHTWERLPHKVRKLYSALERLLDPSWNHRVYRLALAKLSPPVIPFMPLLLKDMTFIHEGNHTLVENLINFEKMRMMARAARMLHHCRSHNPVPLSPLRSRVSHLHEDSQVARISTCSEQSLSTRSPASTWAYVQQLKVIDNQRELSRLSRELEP
Chain of Rap guanine nucleotide exchange factor 4 (Homo sapiens) (Q8WZA2 whole entry, looked up): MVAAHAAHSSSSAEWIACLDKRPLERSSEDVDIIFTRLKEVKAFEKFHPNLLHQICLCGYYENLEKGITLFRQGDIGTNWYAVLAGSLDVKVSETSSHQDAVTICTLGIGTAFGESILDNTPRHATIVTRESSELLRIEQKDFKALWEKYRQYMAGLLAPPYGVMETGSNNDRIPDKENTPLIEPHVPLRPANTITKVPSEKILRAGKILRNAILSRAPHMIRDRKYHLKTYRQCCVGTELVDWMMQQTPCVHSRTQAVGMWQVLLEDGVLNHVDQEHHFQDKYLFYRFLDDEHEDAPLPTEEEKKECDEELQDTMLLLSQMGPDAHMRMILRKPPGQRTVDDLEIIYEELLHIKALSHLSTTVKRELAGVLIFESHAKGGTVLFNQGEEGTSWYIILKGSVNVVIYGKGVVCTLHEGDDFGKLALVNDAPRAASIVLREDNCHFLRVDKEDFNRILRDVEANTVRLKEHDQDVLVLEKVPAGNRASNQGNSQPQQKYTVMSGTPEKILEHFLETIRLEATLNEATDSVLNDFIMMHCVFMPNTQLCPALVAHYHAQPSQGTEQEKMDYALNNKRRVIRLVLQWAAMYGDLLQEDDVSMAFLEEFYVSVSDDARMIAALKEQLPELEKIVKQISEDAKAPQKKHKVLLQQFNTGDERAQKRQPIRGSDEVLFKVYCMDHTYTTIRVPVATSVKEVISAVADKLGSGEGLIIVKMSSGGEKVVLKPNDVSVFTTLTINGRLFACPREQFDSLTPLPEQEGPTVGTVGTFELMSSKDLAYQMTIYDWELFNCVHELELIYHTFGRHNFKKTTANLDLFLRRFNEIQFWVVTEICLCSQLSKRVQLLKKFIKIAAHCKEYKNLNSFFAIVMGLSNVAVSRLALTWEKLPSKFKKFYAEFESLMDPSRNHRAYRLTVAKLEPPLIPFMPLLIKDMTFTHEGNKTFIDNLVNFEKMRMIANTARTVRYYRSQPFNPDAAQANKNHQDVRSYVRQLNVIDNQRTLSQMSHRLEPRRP

Consider `CCN(Cc1ccncc1)C(=O)C(CO)c1ccccc1` (stereo not given), for which, in experiment [1], the result was inactive. Also, the Potency entry in experiment [2], in experiment [3], in experiment [4], in [5], in [6] and in experiment [7] was “inactive” in each case.
Regarding `CC(C)[N+](C)(CCOC(=O)C1c2ccccc2Oc2ccccc21)C(C)C`, the outcome in experiment [1] was inactive. Moreover, the Potency result in experiment [2], in experiment [4], in experiment [8], in experiment [6] and in [7] was “inactive” throughout. The Potency in experiment [5] was 0.309 µM (active).
Turning to `CCCNC(C)C(=O)Nc1ccccc1C` (stereo not given), the result in [1] was inactive. Besides, the Potency entry in experiment [2], in experiment [3], in experiment [4], in experiment [8], in experiment [6] and in experiment [7] was “inactive” throughout.
Take `Cc1ccc(S(=O)(=O)NC(=O)NN2CCCCCC2)cc1`: in [1], the result was inactive. Besides, the Potency result in [2], in experiment [3], in experiment [4], in experiment [6], in experiment [7] and in experiment [9] was “inactive” throughout.
Turning to `COCCOC(=O)C1=C(C)NC(C)=C(C(=O)OC(C)C)C1c1cccc([N+](=O)[O-])c1` (stereo not given), the result in [1] was inactive. Also, the Potency result in experiment [2], in experiment [3], in [6], in [7] and in experiment [10] was “inactive” each time. In addition, the Potency in [11] is 49.4 µM (active).
With `C[C@@H](O)[C@H]1C(=O)N2C(C(=O)O)=C(SCCN=CN)C[C@H]12`, in [1], the outcome was inactive. The Potency entry in experiment [2], in experiment [3], in experiment [4], in experiment [5], in experiment [6] and in [7] was “inactive” in each case.
Regarding `CCc1c(C)[nH]c2c1C(=O)C(CN1CCOCC1)CC2` (stereo not given), in [1], the result was inactive. The Potency result in experiment [2], in [3], in [4] and in experiment [6] was “inactive” in each case.
For the compound `CC(C)(C)c1ccc(C(=O)CCCN2CCC(OC(c3ccccc3)c3ccccc3)CC2)cc1`, in [1], the outcome was inactive. Further, the Potency result in experiment [2], in experiment [3] and in experiment [6] was “inactive” throughout. Further, the Potency in experiment [7] is 11.9 µM (active); in experiment [9] it was 9.44 µM (active).
For `NS(=O)(=O)c1cc2c(cc1Cl)NC(C1CC3C=CC1C3)NS2(=O)=O` (stereo not given), in [1], the result was inactive. The Potency entry in experiment [2], in experiment [3], in experiment [4], in experiment [6] and in [7] was “inactive” throughout.
Regarding `Cc1nc2c([nH]1)c(=O)n(C)c(=O)n2Cc1ccco1`, the result in experiment [1] was inactive. The Potency result in [2], in experiment [3], in experiment [4], in experiment [8], in [6] and in experiment [9] was “inactive” each time.
As to `COC(=O)C1=C(C)NC(C)=C(C(=O)OC(C)(C)CN(C)CCC(c2ccccc2)c2ccccc2)C1c1cccc([N+](=O)[O-])c1` (stereo not given), the result in experiment [1] was inactive. Besides, the Potency entry in [2] and in experiment [6] was “inactive” in each case. For the same compound, the Potency in experiment [4] was 10 µM (active); in experiment [5], 2.75 µM (active); in experiment [8] it was 1.95 µM (active).
Regarding `CC(C)(Oc1ccc(CCNC(=O)c2ccc(Cl)cc2)cc1)C(=O)O`, the result in experiment [1] was inactive. In addition, the Potency result in experiment [2], in experiment [3], in [4], in experiment [5], in experiment [6] and in experiment [7] was “inactive” in each case.
Take `NC(N)=NC(=O)Cc1c(Cl)cccc1Cl`: the outcome in [1] was inactive. For the same compound, the Potency result in [2], in experiment [3], in experiment [4], in [8] and in experiment [6] was “inactive” throughout.
`C[C@]12CC[C@@H]3c4ccc(O)cc4C[C@@H](CCCCCCCCCS(=O)CCCC(F)(F)C(F)(F)F)[C@H]3[C@@H]1CC[C@@H]2O` (stereo not given in full): the outcome in experiment [1] was inactive. Moreover, the Potency result in [2], in [3], in [5], in experiment [6] and in experiment [7] was “inactive” in each case. The Potency in experiment [8] is 1.38 µM (active).
As for `CCN(CC)CCNC(=O)c1ccc(NC(C)=O)cc1`, the result in experiment [1] was inactive. Also, the Potency entry in experiment [2], in [3], in experiment [4], in experiment [8], in experiment [6] and in [7] was “inactive” throughout.
As for `CCCCNC(=O)NS(=O)(=O)c1ccc(C)cc1`, the outcome in experiment [1] was inactive. The Potency result in [2], in experiment [3], in [4], in experiment [5], in [6] and in [7] was “inactive” in each case. For the same compound, in experiment [9], the Potency result is “inactive”.
Consider `CN/C(=C\[N+](=O)[O-])NCCSCc1ccc(CN(C)C)o1`, for which the outcome in experiment [1] was inactive. Besides, the Potency entry in experiment [2], in experiment [4], in experiment [8], in experiment [7] and in experiment [9] was “inactive” throughout. The Potency in [5] is 15.5 µM (active).
Consider `c1ccc2c(c1)CCCC2C1=NCCN1` (stereo not given), for which the outcome in experiment [1] was inactive. Also, the Potency entry in experiment [2], in experiment [3], in experiment [4], in [6] and in [7] was “inactive” in each case.
As for `CN=C(NC#N)NCCSCc1nc[nH]c1C`, in experiment [1], the outcome was inactive. The Potency result in experiment [2], in experiment [3], in experiment [4], in experiment [6] and in [7] was “inactive” throughout. Besides, in experiment [8], the Potency is 13.8 µM (active).
For `CN(C)CCOC(=O)COc1ccc(Cl)cc1`, the outcome in experiment [1] was inactive. Further, the Potency entry in experiment [2], in experiment [3], in [4], in experiment [8], in experiment [6] and in experiment [7] was “inactive” each time.
For `COCCc1ccc(OCC(O)CNC(C)C)cc1` (stereo not given), the result in experiment [1] was inactive. In addition, the Potency entry in experiment [2], in experiment [3], in [4], in experiment [6], in [7] and in experiment [9] was “inactive” in each case.
Turning to `CC(=O)[C@@]1(O)CC[C@H]2[C@@H]3CCC4=CC(=O)CC[C@]4(C)[C@H]3CC[C@@]21C`, in [1], the result was inactive. In addition, the Potency result in experiment [2], in [3], in experiment [4], in experiment [6], in experiment [7] and in [9] was “inactive” in each case.
Regarding `CC(C)COCC(CN(Cc1ccccc1)c1ccccc1)N1CCCC1` (stereo not given), the result in experiment [1] was inactive. Besides, the Potency entry in experiment [2], in experiment [3] and in [6] was “inactive” in each case. The Potency in [5] is 0.0347 µM (active); in experiment [7] it was 2.99 µM (active) and 16.6 µM (active); in [9], 4.22 µM (active) and 16.6 µM (active).
As for `COCC(=O)O[C@]1(CCN(C)CCCc2nc3ccccc3[nH]2)CCc2cc(F)ccc2[C@@H]1C(C)C`, in experiment [1], the outcome was inactive. Also, the Potency entry in experiment [2], in [3] and in [8] was “inactive” throughout. In addition, the Potency in [5] was 0.049 µM (active); in experiment [7], 10.6 µM (active); in experiment [9], 9.44 µM (active).
On to `CCCCCCCC/C=C\CCCCCCCC(=O)NCc1ccc(O)c(OC)c1`, for which the outcome in [1] was inactive. Also, the Potency result in [2], in [3], in [5] and in experiment [6] was “inactive” in each case. For the same compound, the Potency is 1.1 µM (active) and 1.69 µM (active) in [8]; 2.66 µM (active) in [7]; 3.35 µM (active) in experiment [9].
In the case of `CSc1ccc(C(=O)c2[nH]c(=O)[nH]c2C)cc1`, the result in [1] was inactive. In addition, the Potency result in [2], in experiment [3], in [4], in experiment [8], in experiment [6] and in experiment [7] was “inactive” in each case. Also, the Potency result in experiment [9] is “inactive”.
In the case of `CC(=O)OC(C)C[N+](C)(C)C` (stereo not given), the result in experiment [1] was inactive. The Potency result in experiment [2], in experiment [3], in experiment [4], in experiment [8], in experiment [6] and in experiment [7] was “inactive” throughout.
